Data reported in PubChem BioAssay (EPA / NIEHS).
Results filed as inconclusive are left out. Calls of active or inactive are those of the source. The calls were made as follows, unless noted: active = hit-call score of the fitted dose curve at least 0.9, where 1 is the maximum; inactive = score below 0.9.

What was measured:
[1] = read-out: Monocyte Chemoattractant Protein-1 (MCP1), CCL2 (gene 6347); experiment: BSK_LPS_MCP1: BioMAP Diversity Plus: LPS Assay for Monocyte Chemoattractant Protein-1 (MCP1) Biomarker Activity (AID 2283081); conditions: primary human HUVEC with PBMC; actives raise or lower the signal
In short: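 Human endothelial–PBMC co-cultures were dosed with chemical, then LPS-driven MCP-1 levels were quantified by ELISA at 24 h. Activity in either direction was fitted versus DMSO negative control.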

[2] = BSK_LPS_PGE2: BioMAP Diversity Plus: LPS Assay for Prostaglandin E2 (PGE2) Biomarker Activity (AID 2283082); conditions: primary human HUVEC with PBMC; actives raise or lower the signal
In short: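 ELISA read-out of PGE2 from human umbilical vein endothelial cells co-cultured with peripheral blood mononuclear cells under LPS, 24 h post-dose. Gain or loss of signal scored relative to DMSO baseline.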

[3] = read-out: Macrophage colony-stimulating factor (MCSF), CSF1 (gene 1435); experiment: BSK_LPS_MCSF: BioMAP Diversity Plus: LPS Assay for Macrophage colony-stimulating factor (MCSF) Biomarker Activity (AID 2283083); conditions: primary human HUVEC with PBMC; actives raise or lower the signal
In short: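 ELISA readout of M-CSF after 24 h compound exposure in a human endothelial/PBMC co-culture. Activity, in either direction, is fitted relative to DMSO vehicle.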

[4] = read-out: Tissue Factor, F3 (gene 2152); experiment: BSK_LPS_TissueFactor: BioMAP Diversity Plus: LPS Assay for Tissue Factor Biomarker Activity (AID 2283084); conditions: primary human HUVEC with PBMC; actives raise or lower the signal
In short: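 ELISA signal for cell-surface Tissue Factor (CD142) was read 24 h after compound dosing of an LPS-stimulated human endothelial–PBMC primary co-culture. Gain or loss of signal was scored relative to DMSO.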

[5] = read-out: Tumor necrosis factor (Homo sapiens) (UniProt P01375); experiment: BSK_LPS_TNFa: BioMAP Diversity Plus: LPS Assay for Tumour Necrosis Factor alpha (TNFa) Biomarker Activity (AID 2283085); conditions: primary human HUVEC with PBMC; actives raise or lower the signal
In short: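 HUVEC/PBMC co-culture, LPS-stimulated; 24 h post-dose; TNFa by ELISA; gain or loss of signal fitted bidirectionally vs DMSO baseline.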

[6] = read-out: CD38, CD38 (gene 952); experiment: BSK_SAg_CD38: BioMAP Diversity Plus: SAg Assay for CD38 Biomarker Activity (AID 2283087); conditions: primary human HUVEC with PBMC; actives raise or lower the signal
In short: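 Measures CD38 on a human endothelial/PBMC co-culture driven by SEB and TSST-1, 24 h after compound exposure, using ELISA with fluorescence detection; DMSO defines baseline for bidirectional curve fitting.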

[7] = read-out: CD40, CD40 (gene 958); experiment: BSK_SAg_CD40: BioMAP Diversity Plus: SAg Assay for CD40 Biomarker Activity (AID 2283088); conditions: primary human HUVEC with PBMC; actives raise or lower the signal
In short: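 Compounds were dosed onto a human primary endothelial–PBMC co-culture, and after 24 h CD40 was quantified by ELISA using a fluorescence signal. Activity in either direction was fitted relative to DMSO.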

[8] = read-out: CD69, CD69 (gene 969); experiment: BSK_SAg_CD69: BioMAP Diversity Plus: SAg Assay for CD69 Biomarker Activity (AID 2283089); conditions: primary human HUVEC with PBMC; actives raise or lower the signal
In short: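 Primary human vascular co-culture (umbilical vein endothelium with peripheral blood mononuclear cells) exposed to test chemical for 24 h. CD69 levels quantified by fluorescence ELISA; DMSO served as negative control for bidirectional fitting.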

[9] = read-out: Monocyte Chemoattractant Protein-1 (MCP1), CCL2 (gene 6347); experiment: BSK_SAg_MCP1: BioMAP Diversity Plus: SAg Assay for Monocyte Chemoattractant Protein-1 (MCP1) Biomarker Activity (AID 2283090); conditions: primary human HUVEC with PBMC; actives raise or lower the signal
In short: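 Values derive from bidirectional fitting of ELISA-measured MCP1 against DMSO controls. Readings were taken 24 h after dosing human vascular endothelial cells co-cultured with peripheral blood mononuclear cells under superantigen stimulation.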

[10] = read-out: E-selectin (Homo sapiens) (UniProt P16581); experiment: BSK_SAg_Eselectin: BioMAP Diversity Plus: SAg Assay for Eselectin Biomarker Activity (AID 2283091); conditions: primary human HUVEC with PBMC; actives raise or lower the signal
In short: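 Co-culture: HUVEC + PBMC. Dose compound; 24 h. ELISA for E-selectin. Bidirectional fit vs DMSO.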

[11] = read-out: Monokine induced gamma interferon (MIG), CXCL9 (gene 4283); experiment: BSK_SAg_MIG: BioMAP Diversity Plus: SAg Assay for Monokine induced gamma interferon (MIG) Biomarker Activity (AID 2283092); conditions: primary human HUVEC with PBMC; actives raise or lower the signal
In short: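 Endothelial cells and PBMC were co-cultured, exposed to test chemicals, and sampled 24 h later. MIG was measured by ELISA, and responses were fitted in both directions relative to DMSO.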

[12] = BSK_SAg_PBMCCytotoxicity: PBMC Cytotoxicity Assessment in the BioMAP Diversity Plus: SAg Assay (AID 2283093); conditions: primary human HUVEC with PBMC;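 also: PBMC viability measured as Alamar Blue reduction fluorescence at 546/580 nm; fitted both ways against DMSO so a hit may be loss or gain of signal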
In short: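 Alamar Blue reduction (6 h, 546/580 nm) reports PBMC cytotoxicity after 90 h superantigen activation (SEB, TSST-1; 20 ng/mL final each) with 1 h compound pre-treatment. Gain or loss of signal fitted versus DMSO.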

[13] = read-out: Interleukin-8 (IL8), CXCL8 (gene 3576); experiment: BSK_SAg_IL8: BioMAP Diversity Plus: SAg Assay for Interleukin-8 (IL8) Biomarker Activity (AID 2283094); conditions: primary human HUVEC with PBMC; actives raise or lower the signal
In short: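 HUVEC/PBMC co-culture, 24 h post-dose; IL-8 by ELISA. Gain or loss of signal fitted bidirectionally vs DMSO baseline.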

[14] = BSK_SAg_Proliferation: Cell Proliferation Assessment in the BioMAP Diversity Plus: SAg Assay (AID 2283095); conditions: primary human HUVEC with PBMC;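 also: relative cell number as total protein by SRB absorbance in sub-confluent culture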
In short: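 HUVEC/PBMC co-culture, 96-well. TCA-fixed (10%), 0.1% SRB stain, A560 at 96 h. Protein content used as viability readout; bidirectional fitting vs DMSO control.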

[15] = BSK_SAg_SRB: Viability Assessment in the BioMAP Diversity Plus: SAg Assay (AID 2283096); conditions: primary human HUVEC with PBMC;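 also: cells read one day after compound addition; hits may be either gain or loss of signal compared with DMSO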
In short: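 This overt-cytotoxicity endpoint quantifies protein in human endothelial/PBMC co-cultures at 24 h using SRB absorbance (560 nm) after trichloroacetic acid fixation. Values reflect signal change from the DMSO negative control, fitted bidirectionally.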

[16] = biological target: human CYP1A1, CYP1A1 (gene 1543) (UniProt P04798); experiment: NVS_ADME_hCYP1A1: NovaScreen (NVS) CYP450-related Enzyme Activity (ADME) Assay for human CYP1A1 (AID 2283100; active = hit-call score of the fitted dose curve at least 0.9, where 1 is the maximum)
In short: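 Recombinant hCYP1A1 + fluorogenic substrate, cell-free; 1 h; fluorescence read. Single-point 10 uM (duplicate) → concentration series, max 20 uM. Acetonitrile negative control.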

Measured: outcome

Chain of E-selectin (Homo sapiens) (P16581 whole entry, looked up): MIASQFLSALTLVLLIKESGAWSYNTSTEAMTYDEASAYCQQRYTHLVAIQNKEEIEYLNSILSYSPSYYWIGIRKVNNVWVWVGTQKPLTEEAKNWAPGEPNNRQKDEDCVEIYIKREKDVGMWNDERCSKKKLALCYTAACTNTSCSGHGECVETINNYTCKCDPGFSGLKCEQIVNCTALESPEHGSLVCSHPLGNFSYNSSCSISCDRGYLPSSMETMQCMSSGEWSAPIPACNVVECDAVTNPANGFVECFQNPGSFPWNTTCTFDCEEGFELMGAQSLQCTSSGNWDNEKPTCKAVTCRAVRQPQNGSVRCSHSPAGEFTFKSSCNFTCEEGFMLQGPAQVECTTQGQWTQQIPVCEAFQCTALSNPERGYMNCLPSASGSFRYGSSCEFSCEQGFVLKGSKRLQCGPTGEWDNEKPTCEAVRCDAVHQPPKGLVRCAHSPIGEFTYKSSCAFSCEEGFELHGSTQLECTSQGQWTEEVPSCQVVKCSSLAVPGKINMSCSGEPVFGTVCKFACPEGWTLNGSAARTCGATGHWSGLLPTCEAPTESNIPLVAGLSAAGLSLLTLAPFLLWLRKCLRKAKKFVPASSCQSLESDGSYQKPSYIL
Chain of human CYP1A1, CYP1A1 (gene 1543) (P04798 whole entry, looked up): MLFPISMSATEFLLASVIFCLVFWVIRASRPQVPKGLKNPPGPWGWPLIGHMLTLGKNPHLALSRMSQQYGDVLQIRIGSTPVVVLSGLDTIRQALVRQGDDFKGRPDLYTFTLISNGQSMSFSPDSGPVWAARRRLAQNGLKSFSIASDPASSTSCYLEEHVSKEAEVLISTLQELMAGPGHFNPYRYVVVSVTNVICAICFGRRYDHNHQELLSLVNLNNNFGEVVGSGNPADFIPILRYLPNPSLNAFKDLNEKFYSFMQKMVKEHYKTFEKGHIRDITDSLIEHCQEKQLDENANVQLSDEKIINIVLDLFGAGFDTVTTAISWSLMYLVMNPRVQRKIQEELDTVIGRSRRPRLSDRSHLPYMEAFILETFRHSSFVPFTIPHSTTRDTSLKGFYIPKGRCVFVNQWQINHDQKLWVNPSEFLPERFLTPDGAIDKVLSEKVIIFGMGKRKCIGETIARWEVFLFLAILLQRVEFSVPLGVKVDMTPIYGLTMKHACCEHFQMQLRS
Chain of Tumor necrosis factor (Homo sapiens) (P01375 whole entry, looked up): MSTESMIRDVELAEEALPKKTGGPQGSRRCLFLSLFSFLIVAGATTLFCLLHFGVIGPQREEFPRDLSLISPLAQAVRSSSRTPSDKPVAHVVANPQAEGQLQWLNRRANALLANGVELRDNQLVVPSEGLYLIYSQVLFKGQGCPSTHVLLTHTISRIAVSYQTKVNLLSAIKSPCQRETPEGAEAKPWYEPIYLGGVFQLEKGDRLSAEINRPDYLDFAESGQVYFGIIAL

COC1=CC(=O)C[C@@H](C)[C@]12Oc1c(Cl)c(OC)cc(OC)c1C2=O
inactive: [1] | [2] | [3] | [4] | [5] | [6] | [7] | [8] | [9] | [10] | [11] | [12] | [13] | [14] | [15]

CCCCCC(C)OC(=O)COc1ccc(Cl)c2cccnc12 (centres undefined)
inactive: [16]

CCCCCCCCCCCCOS(=O)(=O)O
inactive: [1] | [2] | [3] | [4] | [6] | [7] | [8] | [9] | [10] | [11] | [12] | [13] | [14] | [15]

Clc1ccc(Nc2nnc(Cc3ccncc3)c3ccccc23)cc1
inactive: [1] | [2] | [3] | [4] | [6] | [7] | [8] | [9] | [10] | [11] | [12] | [13] | [14] | [15]
